From PubChem BioAssay
Unmarked numbers belong to inactive results. Active and inactive are the calls of the source.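 How the source made its calls, unless noted: active means potentiation averaged over duplicate wells exceeding buffer-only control mean by more than 3 SD; inactive means the rest.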

What was measured:
[1] = thallium flux activation in parental CHO cells, counter-screen for KCNQ1 potentiator project (AID 493006;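 active means duplicate-averaged activation above buffer control mean plus 5 SD of those controls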;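 on activation: fluorescence ratio of max minus min over baseline after K+ and Tl+ depolarization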); conditions: parental CHO-K1 cells, FluxOR thallium flux, at 10 µM; active compounds read high
[2] = target: Potassium voltage-gated channel subfamily KQT member 1 (Homo sapiens) (UniProt P51787); assay: KCNQ1 potassium channel potentiators, confirmation, FluxOR thallium flux, CHO cells, duplicates (AID 493007); conditions: KCNQ1 cell line, FluxOR thallium flux fluorescence, at 10 µM; active compounds read high, % of reference activator effect, buffer zero;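 on outcome: cells depolarized by a potassium plus thallium sulfate stimulus after compound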;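 on potentiation: 0% = buffer-only wells and 100% = R-L3 activator control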
[3] = target: Potassium voltage-gated channel subfamily KQT member 2 (Rattus norvegicus) (UniProt O88943); assay: rat KCNQ2 channel potentiation, selectivity assay for KCNQ1 potentiator project, KCNQ2-CHO-K1 cells (AID 493009;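 active means mean duplicate potentiation above the buffer control mean plus 5 SD of buffer wells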;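 further: assay conditions were tuned for KCNQ1 rather than KCNQ2 modulators; signal is max minus min fluorescence divided by baseline after thallium stimulus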); conditions: FluxOR thallium flux fluorescence, at 10 µM; active compounds read high, scaled: buffer 0, activator control 100
[4] = target: Potassium voltage-gated channel subfamily KQT member 1 (Homo sapiens) (UniProt P51787); assay: KCNQ1 channel current potentiators, confirmation, orthogonal assay for KCNQ1 potentiator project, IonWorks patch clamp, KCNQ1-CHO cells (AID 493184;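 active means current rise at least 3 SD above the untreated control mean in each of two repeat wells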); conditions: automated patch clamp current, at 10 µM; active compounds read high

Potassium voltage-gated channel subfamily KQT member 1 (Homo sapiens), sequence (P51787 whole entry, looked up): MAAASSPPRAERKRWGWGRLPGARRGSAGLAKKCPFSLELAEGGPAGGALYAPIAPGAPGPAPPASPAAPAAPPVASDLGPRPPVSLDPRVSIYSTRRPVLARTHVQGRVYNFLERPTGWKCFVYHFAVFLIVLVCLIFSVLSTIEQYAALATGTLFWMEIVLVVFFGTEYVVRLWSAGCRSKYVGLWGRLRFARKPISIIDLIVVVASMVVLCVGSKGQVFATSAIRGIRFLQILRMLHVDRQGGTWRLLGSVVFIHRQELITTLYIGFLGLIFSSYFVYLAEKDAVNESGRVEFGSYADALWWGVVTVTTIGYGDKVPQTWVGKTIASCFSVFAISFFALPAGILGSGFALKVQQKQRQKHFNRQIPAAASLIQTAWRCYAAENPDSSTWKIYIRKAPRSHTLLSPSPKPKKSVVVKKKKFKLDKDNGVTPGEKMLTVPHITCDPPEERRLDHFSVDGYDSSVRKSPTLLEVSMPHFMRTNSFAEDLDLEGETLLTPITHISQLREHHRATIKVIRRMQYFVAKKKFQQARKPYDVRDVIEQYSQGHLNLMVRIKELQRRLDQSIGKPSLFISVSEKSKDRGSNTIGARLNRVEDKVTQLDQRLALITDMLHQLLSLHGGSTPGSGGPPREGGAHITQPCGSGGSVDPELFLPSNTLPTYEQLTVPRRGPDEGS
Potassium voltage-gated channel subfamily KQT member 2 (Rattus norvegicus), sequence (O88943 whole entry, looked up): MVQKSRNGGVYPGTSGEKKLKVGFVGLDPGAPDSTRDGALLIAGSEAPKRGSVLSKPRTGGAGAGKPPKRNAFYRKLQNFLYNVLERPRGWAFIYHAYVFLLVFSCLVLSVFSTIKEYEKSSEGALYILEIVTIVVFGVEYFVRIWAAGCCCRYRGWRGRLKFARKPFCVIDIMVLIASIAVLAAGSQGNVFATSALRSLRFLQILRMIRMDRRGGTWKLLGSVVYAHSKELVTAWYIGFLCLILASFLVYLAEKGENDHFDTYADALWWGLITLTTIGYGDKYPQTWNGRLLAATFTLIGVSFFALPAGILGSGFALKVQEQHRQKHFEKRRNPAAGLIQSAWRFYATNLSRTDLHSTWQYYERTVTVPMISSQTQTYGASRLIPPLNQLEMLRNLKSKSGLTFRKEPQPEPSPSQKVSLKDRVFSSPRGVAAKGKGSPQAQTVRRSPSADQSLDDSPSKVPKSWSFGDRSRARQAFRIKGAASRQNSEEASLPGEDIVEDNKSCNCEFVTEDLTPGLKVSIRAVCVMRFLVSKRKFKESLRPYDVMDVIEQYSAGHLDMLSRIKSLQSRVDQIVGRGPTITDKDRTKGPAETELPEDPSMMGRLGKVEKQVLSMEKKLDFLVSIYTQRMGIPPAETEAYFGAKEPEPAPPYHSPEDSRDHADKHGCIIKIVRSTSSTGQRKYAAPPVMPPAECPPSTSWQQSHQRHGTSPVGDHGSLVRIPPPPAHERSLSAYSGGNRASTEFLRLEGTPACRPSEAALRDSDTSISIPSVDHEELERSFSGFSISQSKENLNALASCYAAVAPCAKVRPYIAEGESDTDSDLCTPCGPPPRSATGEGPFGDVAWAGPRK

Row | SMILES | activation [1] | potentiation [2] | potentiation [3] | outcome [4] | outcome [1] | outcome [2] | outcome [3]
1 | Cc1[nH]n(C(N)=S)c(=O)c1N=Nc1ccc2ccccc2c1 | 150% (active) | 238% (active) | 628% (active) | inactive | – | – | –
2 | CCOC(=O)c1ccccc1NC(=O)CSc1nc2ccccc2n1CC(=O)N1CCCC1 | – | – | – | inactive | inactive | inactive | inactive
3 | OCCN1CCN(c2ncnc3c2sc2nc(N4CCOCC4)c4c(c23)CCC4)CC1 | – | 19% (active) | – | inactive | inactive | – | inactive
4 | O=C(Nc1ccc(N2CCCCC2)cc1)c1cccnc1Cl | – | – | – | inactive | inactive | inactive | inactive
5 | CC(C)(C)C(=O)NC1CC2CCCC(C1)N2C(=O)Nc1ccccc1 (stereo not given) | – | – | – | inactive | inactive | inactive | inactive
6 | CC1CCc2sc(-c3n[nH]c(=S)o3)cc2C1 (stereo not given) | 207% (active) | 30% (active) | 179% (active) | inactive | – | – | –
7 | Cc1ccccc1CC(=O)NC1CCN(Cc2ccccc2)CC1 | – | – | – | inactive | inactive | inactive | inactive
8 | C/C(=N/NC(=O)c1ccc(Br)o1)c1ccc(C)o1 | – | – | – | inactive | inactive | inactive | inactive
9 | Cc1ccc(OCCN2C(=O)c3ccccc3C2=O)c([N+](=O)[O-])c1 | – | – | – | inactive | inactive | inactive | inactive
10 | CCCNC(=O)C(=O)N/N=C/c1cccs1 | – | 24.5% (active) | – | inactive | inactive | – | inactive
11 | O=C(NC(=S)Nc1ccccc1N1CCCCC1)c1cccs1 | 212% (active) | 133% (active) | 234% (active) | inactive | – | – | –
12 | CC(/C=N/NC(=O)c1cc(-c2cccs2)[nH]n1)=C\c1ccccc1 | 184% (active) | 116% (active) | 250% (active) | inactive | – | – | –
13 | Cn1nnnc1SCC(=O)NCc1ccc2c(c1)OCO2 | – | – | – | inactive | inactive | inactive | inactive
14 | Cc1ccc(-c2c(C(=O)O)c3ccccc3[nH]c2=O)cc1 | – | – | – | inactive | inactive | inactive | inactive
15 | Oc1c(N=NC(=S)Nc2ccccc2F)c2ccccc2n1Cc1ccc(F)cc1 | – | 19.5% (active) | – | inactive | inactive | – | inactive
16 | N#C/C(=C\c1ccc(-c2ccccc2[N+](=O)[O-])o1)C(=O)Nc1nc(-c2cccs2)cs1 | 208% (active) | 56% (active) | 224% (active) | inactive | – | – | –
17 | S=c1[nH]nc(-c2ccco2)n1/N=C/c1ccc(Cl)cc1Cl | 174% (active) | 48% (active) | 173% (active) | inactive | – | – | –
18 | COC(=O)c1sc(NC(=S)NC(=O)c2ccccc2F)nc1C | – | – | – | inactive | inactive | inactive | inactive
19 | c1ccc2c(OCCCCN3CCOCC3)cccc2c1 | – | – | – | inactive | inactive | inactive | inactive
20 | COc1cccc(C(=O)NNC(=O)C(=O)Nc2cccc3ccccc23)c1 | 218% (active) | 51.5% (active) | 228% (active) | inactive | – | – | –
21 | Cc1ccc(Cc2c[nH]c(=S)s2)cc1 | 348% (active) | 126% (active) | 343% (active) | inactive | – | – | –
22 | COC(=O)CCCC[C@@H]1SC[C@@H](NC(=O)OC)[C@@H]1NC(=O)OC | – | – | – | inactive | inactive | inactive | inactive
23 | CC(=O)c1c(N2CCCC2)[nH]c(-c2ccccc2)nc1=S | – | – | – | inactive | inactive | inactive | inactive
24 | Cc1ccc(-c2c(C)n([O-])c3c([n+]2=O)CCCC3)o1 | – | – | – | inactive | inactive | inactive | inactive

Row | SMILES | activation [1] | potentiation [2] | potentiation [3] | outcome [4] | outcome [1] | outcome [2] | outcome [3]
25 | CC(=O)c1c(C)[nH]c(C(=O)OCc2nc3ccsc3c(=O)[nH]2)c1C | – | – | – | inactive | inactive | inactive | inactive
26 | Cc1ccc2nc3c(cc(C(=O)NCC4CCCO4)c(=N)n3C3CCCC3)c(=O)n2c1 (stereo not given) | – | – | – | inactive | inactive | inactive | inactive
27 | Clc1ccc(-c2csc(N3CCc4ccccc4C3)n2)cc1 | – | – | – | inactive | inactive | inactive | inactive
28 | CCCCCCCCCCCCN1[C@@H](CC(=O)O)c2cc(F)ccc2S1(=O)=O | 230% (active) | 76% (active) | 190% (active) | inactive | – | – | –
29 | CCC1CCCCN1S(=O)(=O)c1ccc(NC(=O)c2cccnc2)cc1 (stereo not given) | – | – | – | inactive | inactive | inactive | inactive
30 | COc1ccc2nc(N=Nc3ccc(O)c4ccccc34)sc2c1 | 210% (active) | 83.5% (active) | 188% (active) | inactive | – | – | –
31 | COc1ccc(C(=O)Nc2ccnn2C2CCN(Cc3ccncc3)CC2)cc1 | – | – | – | inactive | inactive | inactive | inactive
32 | COc1ccc(-n2c(C)cc(C(=O)CCl)c2C)cc1 | – | – | – | inactive | inactive | inactive | inactive
33 | Cc1cccc(NC(=O)c2ccc(COc3ccccc3[N+](=O)[O-])o2)n1 | – | – | – | inactive | inactive | inactive | inactive
34 | O=C(NC(=S)N1CCc2ccccc21)c1ccc(Br)o1 | 400% (active) | 124% (active) | 440% (active) | inactive | – | – | –
35 | CCCc1cc2c(-c3ccccc3)cc(=O)oc2cc1OCc1ccc(C(=O)O)o1 | 193% (active) | 73% (active) | 222% (active) | inactive | – | – | –
36 | Cc1ccc(NC(=O)C(=O)NNC(=O)c2cccs2)cc1 | 337% (active) | 88.5% (active) | 326% (active) | inactive | – | – | –
37 | O=C(NC(=S)NCCC1=CCCCC1)c1ccc(Br)o1 | 212% (active) | 304% (active) | 371% (active) | inactive | – | – | –
38 | Cc1nc(SCC(=O)NCC2CCCO2)c2c3c(sc2n1)CCCC3 (stereo not given) | 158% (active) | 55% (active) | 197% (active) | inactive | – | – | –
39 | O=c1c2cc(Br)ccc2nc(-c2ccc([N+](=O)[O-])cc2)n1O | 346% (active) | 147% (active) | 410% (active) | inactive | – | – | –
40 | O=c1c(-c2ccc(Cl)cc2)[n+]([O-])c2ccccc2n1O | 190% (active) | – | 184% (active) | inactive | – | inactive | –
41 | Cc1nc2sc(C(c3ccccc3)N3CCN(C(=O)c4ccco4)CC3)c(O)n2n1 (stereo not given) | – | – | – | inactive | inactive | inactive | inactive
42 | O=c1c2cc(Br)ccc2nc(-c2ccccc2)n1O | 366% (active) | 63.5% (active) | 314% (active) | inactive | – | – | –
43 | CCCCCn1c(=S)[nH]c2ncccc2c1=O | 206% (active) | 39.5% (active) | 200% (active) | inactive | – | – | –
44 | COc1ccc(NC(=S)N2CCC(C(O)(c3ccccc3)c3ccccc3)CC2)cc1 | – | – | 186% (active) | inactive | inactive | inactive | –
45 | CN1C(=O)C2(Oc3ccccc3C3CC(c4ccccc4)=NN32)c2ccccc21 (stereo not given) | – | – | – | inactive | inactive | inactive | inactive
46 | COCCNC(=O)C1CCN(S(=O)(=O)N2CCC3(CC2)OCCO3)CC1 | – | – | – | inactive | inactive | inactive | inactive
47 | CCC(=O)Nc1cc(-c2nn3c(C)nnc3s2)ccc1C | – | – | – | inactive | inactive | inactive | inactive
48 | O=C(NCc1ccccc1)/C(=C/c1ccccc1)NC(=O)c1ccco1 | – | – | – | inactive | inactive | inactive | inactive

Row | SMILES | activation [1] | potentiation [2] | potentiation [3] | outcome [4] | outcome [1] | outcome [2] | outcome [3]
49 | CCOc1ccc2nc(N3C(=O)/C(=C/c4ccc(Cl)cc4)NC3=S)sc2c1 | 283% (active) | 143% (active) | 416% (active) | inactive | – | – | –
50 | N=c1ccn(CC(=O)c2ccc(-c3ccccc3)cc2)cc1 | – | – | – | inactive | inactive | inactive | inactive
51 | C/C(=N\NC(=S)Nc1ccc(C)cc1)c1cc2ccccc2o1 | – | 97% (active) | 169% (active) | inactive | inactive | – | –
52 | CCC1CCc2c(sc(NC(=O)C3CC=CCC3C(=O)O)c2C#N)C1 (stereo not given) | – | – | – | inactive | inactive | inactive | inactive
53 | COc1ccc(NC(=O)C(=O)NNC(=O)c2cccs2)c(OC)c1 | 246% (active) | 37.5% (active) | 220% (active) | inactive | – | – | –
54 | O=C(COc1ncnc2ccc(Br)cc12)Nc1ccc(N2CCOCC2)cc1 | – | – | – | inactive | inactive | inactive | inactive
55 | COc1ccc(NC(=O)CC2C(=O)NCCN2C(=O)Nc2ccc(C(F)(F)F)cc2)cc1 (stereo not given) | – | – | – | inactive | inactive | inactive | inactive
56 | Cc1ccccc1-c1nc(Cc2ccc(Cl)cc2)no1 | – | – | – | inactive | inactive | inactive | inactive
57 | CNc1ccccc1C(=O)OC(C)C(=O)Nc1ccc(Cl)cn1 (stereo not given) | – | – | – | inactive | inactive | inactive | inactive
58 | COc1ccc(C2C(C(=O)c3ccccc3)=C(C)Nc3nc4ccccc4n32)cc1OC (stereo not given) | – | – | – | inactive | inactive | inactive | inactive
59 | O=C(Nc1ccccc1OC(F)F)c1ccc(F)cc1 | – | – | – | inactive | inactive | inactive | inactive
60 | CCOC(=O)Cc1csc(NC(=S)NC(=O)c2ccccc2Br)n1 | 233% (active) | 51% (active) | 239% (active) | inactive | – | – | –
61 | COC(=O)C1CCCN1C(=O)COc1ccc(Br)cc1Cl (stereo not given) | 206% (active) | 48.5% (active) | 198% (active) | inactive | – | – | –
62 | C/C(=N\NC(=S)Nc1cccc(C)c1)c1cc2ccccc2o1 | 159% (active) | 60% (active) | 172% (active) | inactive | – | – | –
63 | Cc1ccc(NC(=O)CN(C)C(=O)CCOc2ccccc2C)cc1 | – | – | – | inactive | inactive | inactive | inactive
64 | CCCCCc1ccc(C(=O)CCCC)c(=S)[nH]1 | 277% (active) | 154% (active) | 300% (active) | inactive | – | – | –
65 | Cc1ccc(C(=O)CC(=O)c2cccc(F)c2)c(O)c1 | 156% (active) | 35% (active) | 150% (active) | inactive | – | – | –
66 | Cc1cc(C)c(NC(=O)c2cn3c4c(c(N5CCN(C)CC5)c(F)cc4c2=O)OCC3C)c(C)c1 (stereo not given) | – | – | – | inactive | inactive | inactive | inactive
67 | CCn1nc(C)c(CNC(=O)C2CCC(=O)N(Cc3cccc(F)c3)C2)c1C (stereo not given) | – | – | – | inactive | inactive | inactive | inactive
68 | Cc1cccc(NC(=S)NNC(=O)c2cc3c(s2)CCC(C)C3)c1C (stereo not given) | 192% (active) | 55.5% (active) | 264% (active) | inactive | – | – | –
69 | O=C(NC(=S)Nc1ccc(C(F)(F)F)cc1)c1csnn1 | 590% (active) | 269% (active) | 555% (active) | inactive | – | – | –
70 | CCOc1ccc2c(c1)C(NC(C)=O)C(=O)N2CCN1CCOCC1 (stereo not given) | – | – | – | inactive | inactive | inactive | inactive
